# PubChem BioAssay AID588689 (Southern Research Specialized Biocontainment Screening …, 2011)
# Screen size: about 340,000 compounds; about 1,000 (0.29%) were called active. Rule as the data show it: inconclusive = inhibition above about 29% without an active follow-up result; inactive = below that. Only a sample is shown. Potency and affinity values are given separately.
# Biological target: Genome polyprotein (Dengue virus type 2 (strain 16681-PDK53)) (UniProt P29991)
# Experiment: Dengue-2 NS5 methyltransferase inhibitors, primary screen, biochemical, confirmation dose response (AID 588689)
# Settings: Dengue-2 NS5 methyltransferase capping enzyme assay, at 25 µM, stronger effect = higher value
# [1] = measured here: pilot screen replicate inhibition
Compound,inhibition,inhibition [1]
O=[N+]([O-])c1ccc(CN2CCC(Cc3ccccc3)CC2)cc1,-6.79% (inactive),–
CCN1CCN(CCCNC(=O)CNC(=O)c2nn(-c3ccc(OC)cc3)c(=O)c3ccccc23)CC1,0.79% (inactive),–
CCCCCc1nnc(N)s1,0% (inactive),–
CN1CCN(NC(=O)CSc2ccc(Cl)cc2Cl)CC1,-10.7% (inactive),–
CCOC(=O)c1c2c(n(Cc3ccccc3)c1C)C(=O)C(=O)c1ccccc1-2,25.5% (inactive),–
CCOC(=O)c1c(C)nc2c(c1-c1cc(OC)ccc1OC)C(=O)c1ccccc1-2,0% (inactive),3.65%
Cc1ccc(NC2=CC(=O)C(=O)c3ccccc32)cc1,54.8% (inactive),5.15%
O=C1C=C(Nc2ccc(F)cc2)c2ccccc2C1=O,0.37% (inactive),–
CC(C)(C)c1ccc(C2(C)NC(=O)N(CC(=O)c3ccc[nH]3)C2=O)cc1 (stereo not drawn),-2.04% (inactive),–
CC(OC(=O)c1cccc(-n2cnnn2)c1)c1nc2ccccc2c(=O)[nH]1 (stereo not drawn),-3.65% (inactive),–
CC(=O)OCC1=C(C(=O)O)N2C(=O)C(NC(=O)CCn3nc(C)c(Cl)c3C)C2SC1 (stereo not drawn),0.78% (inactive),–
CC(=O)OCC1=C(C(=O)O)N2C(=O)[C@@H](NC(=O)Cc3ccccc3)[C@H]2SC1,-1.45% (inactive),–
O=C(O)c1cccc(NC(=O)c2ccc3c(c2)C(=O)N(Cc2ccco2)C3=O)c1,-0.72% (inactive),–
O=C(O)CCCCN1C(=O)/C(=C\c2ccc(OCc3ccccc3)c(OCc3ccccc3)c2)SC1=S,6.5% (inactive),–
O=C(O)CCCN1C(=O)/C(=C\c2ccco2)SC1=S,47.7% (inactive),–
O=C1NC(=O)/C(=C/c2ccccc2OCc2ccccc2)S1,11.6% (inactive),–
CN1C(=O)/C(=C\c2ccccc2OCc2ccccc2)SC1=S,-2.61% (inactive),–
Cc1nn(-c2ccccc2)c(Cl)c1/C=C1\SC(=S)N(C)C1=O,4.37% (inactive),–
O=C1NC(=O)/C(=C\c2ccccc2OCc2ccccc2)S1,-0.78% (inactive),–
Cc1nn(-c2ccccc2)c(Cl)c1/C=C1\C(=O)N(C)C(=S)N1C,-12.7% (inactive),–
O=C(O)COc1ccccc1/C=C1\SC(=O)N(Cc2ccc(F)cc2)C1=O,8.1% (inactive),–
CC(Oc1ccccc1)C(=O)N=C1SC2CS(=O)(=O)CC2N1Cc1ccccc1 (stereo not drawn),0% (inactive),–
Cc1nc(-c2ccccc2)sc1C(=O)Nc1ccccc1F,0% (inactive),–

Compound,inhibition,inhibition [1]
CCOC(=O)N1CCN(C(=O)c2cn(CC)c3ccc(S(=O)(=O)N(C)C4CCCCC4)cc3c2=O)CC1,2.95% (inactive),–
O=C(NO)C1CC2C=CC1C2 (stereo not drawn),-6.15% (inactive),–
CCn1ccc2c(OCC(=O)NCCc3ccc(OC)c(OC)c3)cccc2c1=O,-3.6% (inactive),–
CN1C(=O)S/C(=C/c2ccccc2OCc2ccc(C(=O)O)cc2)C1=O,5.16% (inactive),–
CC(=C\c1ccccc1)/C=C1/SC(=S)N(CCCC(=O)O)C1=O,19% (inactive),–
CC(=C\c1ccccc1)/C=C1/SC(=S)N(CCC(=O)O)C1=O,11.1% (inactive),–
CCOc1ccccc1C=C1SC(=S)N(CC)C1=O,6.98% (inactive),–
O=C(Nc1cccc(C(=O)O)c1)/C(=C\c1ccccc1)NC(=O)c1ccccc1Cl,-2.05% (inactive),–
O=C1CCc2cc(S(=O)(=O)NCCc3ccc(Cl)cc3)cc3c2N1CC3,3.62% (inactive),–
O=S(=O)(c1cccc2cccc(Cl)c12)N1CCCC1,-4.68% (inactive),–
O=C(CCC1CCCN(C(=O)CCC(F)(F)F)C1)NCc1ccc(F)c(F)c1 (stereo not drawn),-0.74% (inactive),–
O=C(COC(=O)c1ccco1)NCc1ccccc1Cl,3.03% (inactive),–
Nc1ccc(S(=O)(=O)c2cccc(N)c2)cc1,-5.56% (inactive),–
Nc1ccc(S(=O)(=O)c2ccc(N)cc2)cc1,1.49% (inactive),–
COCCn1c(C)cc(C(=O)CSc2n[nH]c(N)n2)c1C,-0.41% (inactive),–
O=c1c2c([N+](=O)[O-])cc([N+](=O)[O-])cc2sn1Cc1ccccc1,18.3% (inactive),–
O=C1c2c([N+](=O)[O-])cc([N+](=O)[O-])cc2S(=O)N1Cc1ccccc1 (stereo not drawn),10.1% (inactive),–
COC(=O)c1ccc(NC(=O)CCCCCn2nnc3ccccc3c2=O)cc1,-0.65% (inactive),–
O=C1CN(C(=O)N[C@@H](Cc2ccccc2)C(=O)N[C@H](Cc2ccccc2)C(=O)O)c2ccccc2N1,-2.17% (inactive),–
COc1cc(OC)cc(N(C(=O)C2COc3ccccc3O2)C(C(=O)NC2CCCCC2)c2ccc(O)cc2)c1 (stereo not drawn),-5.19% (inactive),–
COc1ccccc1NC(=O)Nc1ccccc1C(N)=O,-5.31% (inactive),–
NC(=O)N/N=C/c1ccc(-c2ccc(S(=O)(=O)Nc3ncccn3)cc2)o1,-2.88% (inactive),–
CCOc1ccc(C(=O)N/N=C/c2ccc(-c3ccc(S(=O)(=O)Nc4ncccn4)cc3)o2)cc1,0.82% (inactive),–

Compound,inhibition,inhibition [1]
CCOC(=O)CC(=O)CSc1ccc2nnc(-c3ccc(F)cc3)n2n1,0.81% (inactive),–
CC(C)CCN1CN(S(=O)(=O)c2cccs2)c2nc3ccccc3nc21,-2.77% (inactive),–
COc1cc(NC(=S)NN2CCN(C)CC2)cc(OC)c1,-3.9% (inactive),–
N#C/C(=C\C=C\c1ccccc1[N+](=O)[O-])c1nc(-c2ccc3c(c2)OCO3)cs1,-0.69% (inactive),–
COc1ccc(-c2cc(C(F)(F)F)n3nc(C(=O)NCc4ccco4)cc3n2)cc1,-2.82% (inactive),–
Cc1ccc(N2C(=O)c3sc4nnc(C)c(=O)n4c3C2=O)cc1,0% (inactive),–
CCc1ccc(N2C(=O)c3sc4nnc(C)c(=O)n4c3C2=O)cc1,-0.68% (inactive),5.46%
Cc1ccc(S(=O)(=O)N2CCCCC2)cc1NC(=O)c1ccco1,-2.75% (inactive),–
Cc1ccc(C)c(OCc2cc(C(=O)NC(C)c3cnn(C)c3)no2)c1 (stereo not drawn),-5% (inactive),–
CCOC(=O)N1CCC(Nc2c(-c3ccc(C)c(C)c3)c(=O)c2=O)CC1,-8.18% (inactive),–
COc1ccc(S(=O)(=O)Nc2cccc3c2O[C@H](CN(C)C(=O)Nc2ccc(C(F)(F)F)cc2)[C@@H](C)CN([C@H](C)CO)C3=O)cc1,-2.11% (inactive),–
O=C(CN1C(=O)S/C(=C\c2cccs2)C1=O)Nc1ccc(C(=O)O)c(O)c1,15% (inactive),–
O=C(CCN1C(=O)/C(=C/c2ccco2)SC1=S)Nc1ccc(C(=O)O)c(O)c1,48.7% (inactive),–
Cc1ccc(/C=C2\SC(=S)N(CCC(=O)NNC(=O)c3ccc(O)cc3)C2=O)cc1,-0.88% (inactive),–
O=C(CN1C(=O)S/C(=C\c2cccs2)C1=O)Nc1ccc(O)c(C(=O)O)c1,8.14% (inactive),–
O=C(CCCN1C(=O)/C(=C\c2ccccc2)SC1=S)Nc1ccc(O)cc1C(=O)O,20.6% (inactive),–
O=C(CN1C(=O)S/C(=C\c2cccs2)C1=O)Nc1ccc(O)cc1C(=O)O,14.3% (inactive),–
O=C(CCCN1C(=O)/C(=C\c2cccs2)SC1=S)Nc1ccc(O)cc1C(=O)O,-9.83% (inactive),–
O=C(CN1C(=O)/C(=C/c2ccco2)SC1=S)Nc1ccc(C(=O)O)c(O)c1,36.5% (inactive),–
CC(C)(CNC(=O)c1ccccc1F)CNC(=O)c1ccccc1F,3.07% (inactive),–
CC(C)OC(=O)N(C)C[C@H]1OCc2cnnn2CCCC(=O)N([C@H](C)CO)C[C@H]1C,-3.41% (inactive),–
COc1ccc(C2=NS(=O)(=O)N(C)C(C(=O)NC3CCCCC3)=C2)cc1OC,-5.5% (inactive),–
O=S(=O)(CCc1nc2ccccc2o1)c1ccc2ccccc2c1,-2.77% (inactive),–

Compound,inhibition,inhibition [1]
CC(Sc1nnc(COc2ccc(Cl)cc2)n1Cc1ccccc1)C(=O)O (stereo not drawn),0.73% (inactive),–
CCN(CC)C(=O)C1=C(C)N(CCC2=CCCCC2)C(=O)C(CC(=O)NCC2CCCCC2)C1 (stereo not drawn),-0.57% (inactive),–
O=[N+]([O-])c1cc(C(F)(F)F)cc([N+](=O)[O-])c1NN=C1CCCCC1,-139% (inactive),–
CC1(C)CC(=O)C=C(NCc2ccc(C(=O)O)cc2)C1,-7.73% (inactive),–
COc1ccc(CN2C(=O)C(C)Nc3ncnc(N4CCOCC4)c32)cc1 (stereo not drawn),-5.79% (inactive),–
COc1ccc(S(=O)(=O)N(CCCN2CCOCC2)Cc2cccc3ccccc23)cc1,1.67% (inactive),–
CCN(CC)c1ccc(C(=C2C=CC(=[N+](CC)CC)C=C2)c2ccc(N(CC)CC)cc2)cc1,17% (inactive),–
CCN(CC)c1ccc(C(=C2C=CC(=[N+](CC)CC)C=C2)c2ccc(S(=O)(=O)O)cc2S(=O)(=O)[O-])cc1,1.48% (inactive),–
Cc1ccc2[nH]cc(CCNC(=O)c3ccc4c(c3)OCO4)c2c1,1.31% (inactive),-1.82%
O=S(=O)(NCc1nnc2ccccn12)c1ccc(F)cc1,-3.63% (inactive),–
Cc1sc(N2C(=O)C3C4C=CC(C4)C3C2=O)c(C#N)c1C (stereo not drawn),-2.18% (inactive),–
CC(C)[C@H](NC(=O)c1c(F)cccc1F)C(=O)OCC(=O)NNC(=O)c1ccccc1,-2.88% (inactive),–
CN(C)c1ccc2c(O)cc(=O)n(C)c2c1,23.3% (inactive),–
CN(C)c1ccc(Cc2ccc(N(C)C)cc2)cc1,4.45% (inactive),–
COc1cc(NC(=O)c2cccs2)c(OC)cc1NC(=O)c1cccs1,-7.78% (inactive),–
CCC(C)N(C(=O)CSc1nc(C)nc2ccccc12)C1CCS(=O)(=O)C1 (stereo not drawn),-9.59% (inactive),–
O=C(c1ccccc1)N1CCN(c2ccc(N3CCOCC3)nn2)CC1,0.74% (inactive),–
C[C@H](CO)N1C[C@H](C)[C@H](CN(C)C(=O)Nc2ccccc2)OCc2cnnn2CCCC1=O,1.65% (inactive),–
O=C1C=C(Nc2ccccc2O)c2ccccc2C1=O,19% (inactive),–
O=C1C=C(Nc2cccnc2)c2ccccc2C1=O,33.2% (inactive),–
